Results with a measured potency or affinity are listed apart. Activity calls are given as the source filed them. How the calls were made is not given here.

The conditions of this assay: HEK293 cytotoxicity, plate reader; series mostly up to 26 µM; activity change, negative = cytotoxicity: at the top concentration.
For `CSc1nc2ccccc2n1CCOc1ccc(C)cc1`, the “activity change, negative = cytotoxicity” value is 3.08% (inactive).
Still for that read-out and setting: then `Clc1ccc(OCCn2cnc3ccccc32)cc1`, with -3.98% (inactive).
Take `FC(F)(F)c1cccc(OCCn2cnc3ccccc32)c1`: the “activity change, negative = cytotoxicity” value was -20.5% (inactive).
The same measure, in the same setting: then `CCc1nc2ccccc2n1CCOc1ccccc1`, with 0.75% (inactive); and `Cc1cccc(OCCn2c(=S)[nH]c3ccccc32)c1`, with -9.77% (inactive); and `COc1ccc(OCCn2cnc3ccccc32)cc1`, with 1.18% (inactive).
Take `Cc1cccc(OCCn2c(=S)[nH]c3c(F)cccc32)c1`: the result was inactive.
For the compound `O=S(=O)(c1ccc(OCCn2cnc3ccccc32)cc1)N1CCOCC1`, the “activity change, negative = cytotoxicity” value is -5.74% (inactive).
On the same count and under the same terms, the figure for `CCSc1nc2ccccc2n1CCOc1ccccc1` is -3.94% (inactive); for `Fc1ccc(OCCn2c(=S)[nH]c3ccccc32)cc1` it is 3.96% (inactive); for `CS(=O)(=O)c1ccc(OCCn2cnc3ccccc32)cc1` it is -4.02% (inactive).
For `CCCCc1nc2ccccc2n1CCOc1ccccc1`, the “activity change, negative = cytotoxicity” value was 2.48% (inactive).
As to `Cc1cccc(OCCn2cnc3ccccc32)c1`, the “activity change, negative = cytotoxicity” value is 0.448% (inactive).
Still for that read-out and setting: the figure for `Fc1ccc2c(c1)[nH]c(=S)n2CCOc1ccccc1` is -9.9% (inactive); for `COc1cccc(OCCn2cnc3ccccc32)c1` it is -6.92% (inactive); for `COc1ccccc1OCCn1c(=S)[nH]c2ccccc21` it is 6.22% (inactive).
Still for that read-out and setting: then `Cc1ccc2c(c1)[nH]c(=S)n2CCOc1ccccc1`, with -7.88% (inactive); and `S=c1[nH]c2cccc(Cl)c2n1CCOc1ccccc1`, with -3.5% (inactive); and `CC(C)Oc1ccc(OCCn2c(=S)[nH]c3ccccc32)cc1`, with -4.94% (inactive).
Same read-out and setting: the figure for `Cc1ccc(OCCn2cnc3ccccc32)c(C)c1` is -3.05% (inactive); for `Clc1ccccc1OCCn1cnc2ccccc21` it is 1.94% (inactive); for `CCCc1nc2ccccc2n1CCOc1ccccc1` it is -1.9% (inactive).
In the case of `CSc1nc2ccccc2n1CCOc1cc(C)ccc1C(C)C`, the “activity change, negative = cytotoxicity” value is -2.02% (inactive).
The same measure, in the same setting: the figure for `CC(C)Oc1ccc(OCCn2cnc3ccccc32)cc1` is -11.5% (inactive); for `Cc1ccccc1OCCn1cnc2ccccc21` it is 0.81% (inactive).
In the case of `Cc1ccc(OCCn2cnc3cc(C)c(C)cc32)cc1`, the “activity change, negative = cytotoxicity” value is 4.94% (inactive).
For `Fc1cccc2c1[nH]c(=S)n2CCOc1ccccc1`, the “activity change, negative = cytotoxicity” value was -1.06% (inactive).
Still for that read-out and setting: then `Clc1ccc(OCCn2cnc3ccccc32)c(Cl)c1`, with -8.49% (inactive); and `Cc1ccc(C(C)C)c(OCCn2c(=S)[nH]c3ccccc32)c1`, with -6.34% (inactive).
On the same count and under the same terms, then `Cc1cc2ncn(CCOc3ccccc3)c2cc1C`, with -13.7% (inactive); and `OCc1nc2ccccc2n1CCOc1ccccc1`, with 4.92% (inactive).

Values taken from PubChem BioAssay AID743316 (Broad Institute, 2014).
